Compound activity deposited in PubChem by National Center for Advancing Translational Sciences (NCATS).
TGFb SMAD3 inh – blocks TGF-b signaling. HepG2 CAGA-GFP TGF-b/SMAD3 reporter, GFP fluorescence, 18 h; TGF-beta stimulated, 500 pg/mL final. Potency, µM (highest dose often 46.1 µM), inactives show top-dose activity, negative = inhibition, actives largely listed as inhibitors. 410,000 tested, 1.2% active. AID 588855; further: potency means the concentration at half of the fitted maximal effect; on the % scale 0 is the no-effect control and ±100 the full control effect; nearly all actives have a fitted effect of over 65% in size
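First, reporter cells (HEPG2 CAGA-GFP) rested 2 h at 37 degrees C. Next, compounds were pinned in and TGF-beta added to 500 pg/mL final. After 18 h, GFP was imaged per cell and summed per well.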
IL-1B inflam inh – inflammasome signaling inhibition, IL-1 beta readout | THP-1 LPS/ATP IL-1B secretion, AlphaLISA, 16 h; stronger effect = lower value | activity change, % at 57.5 µM | 360,000 tested, 4.7% active; in the data active means activity change below about -50%; inconclusive means mostly about -30% to -49%; further: on the % scale 0 is the no-effect control and ±100 the full control effect
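Secreted IL-1B measured by AlphaLISA bead assay after 16 h compound exposure of THP-1 cells; compounds (final up to 57.5 uM) added 1 h before LPS (250 ng/mL) and ATP (1.25 mM) stimulation; lower signal means less secretion.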
Giardia kill – kills Giardia lamblia | Giardia lamblia trophozoite viability | activity change, % at 7.66 µM, hits read low | 340,000 tested, 0.15% active; in the data active means activity change below about -80%; inconclusive means between about -30% and that limit;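 further: parasites exposed to compound for two days anaerobically before the ATP read; on the % scale 0 is the no-effect control and ±100 the full control effect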
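Luminescence from cellular ATP indicates surviving trophozoites (100 cells/well) following 48 hrs anaerobic compound treatment at 37 deg C; signal develops 15-30 min at room temperature.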
HT1080-NT tox – kills 2HG-producing HT-1080-NT fibrosarcoma cells; Potency, µM (titrated, usually from 46.1 µM), for inactives: at the top dose activity, negative = less viability, hits mostly cytotoxic; 360,000 tested, 1.6% active; HT-1080-NT fibrosarcoma viability, CellTiter-Glo ATP luminescence, 48 h;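 further: NT is the 2HG producing partner of a matched IDH1 knockdown line; potency means the concentration at half of the fitted maximal effect; 0% = DMSO-treated cells and -100% = media-only wells without cells; nearly all actives have a fitted effect of over 55% in size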
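HT-1080-NT; 750 cells/well; 5% FBS RPMI; 48 h compound, 37 degrees C; CellTiter-Glo luminescence; curve fitting and curve-class assignment.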
HepG2 viability – HepG2 cytotoxicity, counter-screen for TGF-b inhibitors; HepG2 CAGA-GFP viability, ATP luminescence, 18 h; Potency, µM (doses to about 46.1 µM), inactives show at the highest dose activity change, negative = cytotoxicity, usual class: cytotoxic; 410,000 tested, 0.76% active; AID 588856; further: potency means the concentration at half of the fitted maximal effect
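HepG2 CAGA-GFP cells (1000/well, DMEM with 1% FBS) received compound, then TGF-beta at 500 pg/mL final, and were incubated 18 hours at 37 degrees C. Viability was read by CellTiter-Glo luminescence. Media-only wells were set as complete cell-killing and DMSO as no toxicity.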
HT1080 IDH1KD tx – toxicity to HT-1080 IDH1 knockdown cells (counter line). HT-1080 IDH1 knockdown viability, ATP luminescence, 48 h. Potency, µM (doses to about 46.1 µM), for the others: at the highest dose activity, negative = toxicity, usual class: cytotoxic. 360,000 tested, 2% active. AID 686971;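 further: potency means the concentration at half of the fitted maximal effect; 0% = DMSO wells and -100% = cell-free medium wells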
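Cytotoxicity counter-line: IDH1KD HT-1080, 48 h, CellTiter-Glo. Curves classed by r2, magnitude and activity.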
An asterisk follows results filed as active; u = inconclusive; x = no result given; [ ] = dose if it differs, or a comment. Compounds with a hit are over-represented: about 6.5% of the library has one in this group of screens. Unless noted, the call rests on the fitted dose curve; in most records, active means well fitted curve in the direction sought with a large enough effect; inconclusive means small, poorly fitted or top-dose-only effect, or another doubt; inactive means no such curve, though single readings can be large; an effect the other way counts as inactive or inconclusive.

SMILES	TGFb SMAD3 inh	IL-1B inflam inh	Giardia kill	HT1080-NT tox	HepG2 viability	HT1080 IDH1KD tx
Cc1cccc(N2CCN(C(=O)c3ccc4nc[nH]c4c3)CC2)c1C	7%	-18	4	-13%	-4%	-14%
COc1ccc(CN2C(=O)c3ccccc3C2C(=O)NC2CCCCCC2)c(OC)c1 (stereo unspecified)	u	-54*	7	-12%	-20%	-17%
CCc1nnc(NC(=O)c2nc(S(C)(=O)=O)ncc2Cl)s1	2%	x	x	x	17%	x
O=C(O)c1ccc(N2C(=O)/C(=C\c3ccccc3)N=C2c2ccccc2)cc1	18%	-73*	15	26%	-15%	29%
CCOC(=O)CN1C(=O)C(CC)Oc2ccccc21 (stereo unspecified)	u	0	0	10%	1%	-3%
COc1ccc(CN(CCN(C)C)Cc2ccccc2)c(OC)c1	-26%	-1	-21	-26%	-30%	-23%
Cc1cc(C)nc(NC(=O)c2c(F)c(F)c(F)c(C(=O)Nc3cc(C)cc(C)n3)c2F)c1	u	-69*	-3	-19%	-83%	-21%
CC(C)C[C@H]1CNC(=S)N1CC1CCCN1C[C@H](Cc1ccc(O)cc1)N1C[C@H](Cc2ccccc2)N(CC2CCCCC2)C1=S (stereo partly specified)	u	-54*	-8	u	-2%	-2%
COc1ccc(-c2nc(C#N)c(N3CCCCC3)o2)cc1	3%	-11	15	8%	-29%	-1%
Clc1ccc2c(N/N=C/c3ccccc3Br)ccnc2c1	-6%	-98*	u	u	-39%	u
CN(Cc1c(F)cccc1Cl)C(=O)CNC(=O)c1sc2ccccc2c1Cl	2%	-52*	4	-2%	29%	-6%
Cc1cccc(NC(=S)NCCC(c2ccccc2)c2ccccc2)c1	11µM*	-7	-13	-2%	-22%	-8%
O=C(Nc1nnc(C(F)(F)F)s1)c1ccc(Br)s1	u	-55*	2	u	6%	u
Cc1ccc(C(=O)N/C(=C/c2ccc(-c3cc(C(F)(F)F)ccc3Cl)o2)C(=O)NCc2cccnc2)cc1	13µM*	u	0	-17%	0%	-21%
O=c1nc2n(-c3ccccc3F)c3ccccc3cc-2c(=O)[nH]1	22%	x	x	x	1%	x
N#C/C(=C\c1ccc(F)c(Br)c1)C(=O)NC1CC1	0%	-28	1	1%	-6%	8%
COc1ccc(NC(=O)c2ccccn2)cc1OC	24%	7	-23	u	6%	-2%
CCn1cc(C(=O)OCC(=O)c2ccccc2)c(=O)c2ccc(C)nc21	-17%	33	-3	15%	0%	1%
Cc1ccc(S(=O)(=O)N2CCC(n3nnc4cc(C)ccc43)CC2)cc1	-17%	14	-3	4%	-4%	13%
Cc1ccc(C(=O)N[C@@H](C)CN2C3=NC[C@H](C(C)C)N3C[C@H]2Cc2ccc(O)cc2)cc1Br	u	u	11	-26%	-35%	-30%
CC(=O)Nc1ccc(NC(=O)C2Cc3c(-c4cccc(F)c4)ccnc3O2)cc1 (stereo unspecified)	9%	0	x	-4%	-1%	-3%
O=C(Nc1cccc([N+](=O)[O-])c1)c1ccc2ccccc2c1O	u	-63*	-7	u	-31%	u
CN(C)CCN(Cc1cc2cc3c(cc2[nH]c1=O)OCCO3)C(=S)NCC1CCCO1 (stereo unspecified)	-17%	0	55	-6%	-45%	-4%
CC1(C(=O)NCCC#N)CCN1C(=O)CC(c1ccccc1)c1ccccc1 (stereo unspecified)	1%	-50*	x	26%	12%	0%
COc1ccc(C2CC(c3ccccc3)Oc3c(C)ccc(C(C)C)c32)cc1 (stereo unspecified)	u	x	u	x	-6%	x
SMILES	TGFb SMAD3 inh	IL-1B inflam inh	Giardia kill	HT1080-NT tox	HepG2 viability	HT1080 IDH1KD tx
O=C(N/N=C/c1ccc(F)cc1)c1sccc1OCc1ccc(F)cc1	-7%	46	3	13µM*	-28%	16µM*
COc1cccc(N2CCN(Cc3nc4scc(-c5ccccc5)c4c(=O)[nH]3)CC2)c1	-18%	33	6	13µM*	16%	12µM*
N#C/C(=C\C=C\c1ccccc1)C(=O)NCc1ccco1	u	-81*	8	u	-28%	u
COC(=O)N/N=C/c1cccs1	-5%	-10	-1	0%	-11%	4%
CCc1ccc2nc(N(CCN(C)C)C(=O)c3ccc4ncsc4c3)sc2c1	-2%	-76*	25	-27%	-16%	-1%
COc1ccc(CC(N)c2csc(Nc3nccc(C(F)(F)F)n3)n2)cc1 (stereo unspecified)	u	-56*	x	u	-78%	u
CCOc1cc(CNc2ccc3c(c2)OCCO3)cc(Br)c1OCC(N)=O	10%	11	18	u	-6%	u
COCC(C)n1c(C)cc(C(=O)COC(=O)c2n[nH]c3ccccc23)c1C (stereo unspecified)	23%	u	u	-1%	1%	-1%
COC(=O)C1=C(C)N(Cc2ccccc2)C(=O)N[C@H]1c1cccc(F)c1	-19%	3	-2	-3%	1%	-3%
O=c1cc(CNc2cc(C(F)(F)F)cc(C(F)(F)F)c2)nc2sccn12	u	-71*	-2	u	-17%	u
CC(=O)Nc1cc(N=Cc2ccc(O)cc2O)c(Cl)cc1Cl	u	-102*	-8	u	-59%	18µM*
COc1ccc(C(=O)OCc2c(C)noc2C)cc1	16%	0	-5	12%	0%	7%
COc1ccc2nc3n(c(=O)c2c1)-c1cc2ccccc2cc1C(=O)NC3Cc1ccc(O)cc1 (stereo unspecified)	u	-23	x	6.5µM*	-18%	3.3µM*
CCOc1ccc(-c2nonc2NC(=O)c2oc3ccc(Br)cc3c2C)cc1	-19%	x	x	x	-24%	x
CCOC(=O)c1cnc(-c2ccccc2O)nc1Cl	4%	13	-19	-15%	5%	15%
CCCCCCCCN1C(=O)[C@H](CC(=O)N2CCCC2)C[C@@]2(C(=O)OC)CCCCC=C12	x	-17	x	u	x	u
